Screens: PubChem BioAssay, National Center for Advancing Translational Sciences (NCATS)
aSyn yeast inh: rescues yeast growth from alpha-synuclein toxicity. Yeast expressing alpha-synuclein, growth rescue, BacTiter-Glo, 24 h. Potency, µM (doses to about 46.1 µM), for the others: at the highest dose growth rescue (activation), hits mostly activators. 370,000 compounds, 0.14% hits; also: % of control where 0% means no effect; nearly all actives have a fitted effect of over 65% in size
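Galactose-induced alpha-syn yeast (OD600=0.02, raffinose-pregrown) + pinned cpd, 24 hr, 30 deg C; growth by BacTiter-Glo luminescence. Growth restoration scores as activation.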
TDP-43 yeast inh: rescues yeast growth from TDP-43 toxicity; TDP-43 expressing yeast growth rescue, BacTiter-Glo, 24 h; Potency, µM (top dose mostly 46.1 µM), for the others: at the top dose growth rescue (activation), actives largely listed as activators; 410,000 compounds, 1.8% hits; also: % of control where 0% means no effect; nearly all actives have a fitted effect of over 50% in size
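Readout is BacTiter-Glo luminescence of cell growth, so inhibitors register as activators. TDP-43-expressing yeast at OD600=0.02 in galactose medium, after raffinose pregrowth to mid-log, were incubated with compound for 24 hr at 30 deg C.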
FUS suppressor: suppressors of FUS proteinopathy in yeast; Potency, µM (top dose mostly 76.6 µM), most hits filed as activators; AID 1347120; S. cerevisiae FUS-expressing, growth rescue, OD600, 24 h; 390,000 compounds, 0.24% hits;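 also: plate controls were DMSO vehicle for no effect and reference control for full effect; nearly all actives have a fitted effect of over 55% in size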
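Yeast expressing FUS under galactose induction, OD 0.005 in 2% galactose medium; compounds in a dilution series, 24 h at 30C. Growth rescue by absorbance at 600 nm; CP55940 positive control, DMSO negative.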
Chronic BCR inh: chronic active BCR signaling inhibition; ABC-DLBCL IkBa-CBG/CBR reporter, luminescence ratio, 4 h; Potency, µM (top dose mostly 46.1 µM), without a hit: at the top dose activity change, negative = inhibition, actives largely listed as inhibitors; 340,000 compounds, 0.05% hits; AID 493014; active = well fitted inhibition curve with a large enough effect in the signal ratio, with a control signal flat, not every such curve was filed as active; inconclusive = small, poorly fitted or top-dose-only effect, or effect the other way, or a change in a side signal; the % refers to the signal ratio;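 also: plate controls were basal doxycycline-induced cells for no effect and cells given 10 µM MG132 for full effect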
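Compounds up to 46 uM were incubated four hours with TMD8 cells whose green CBG68 luciferase is fused to IkappaBalpha; red CBR luminescence normalised the signal, and concentration-effect curves were fitted to fusion, red and ratio data.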
uPA surface inh: inhibitors of cell surface uPA generation | Potency, µM (series often up to 38.3 µM), for inactives: at the top dose activity change, negative = inhibition, actives largely listed as inhibitors | 330,000 compounds, 0.31% hits | cell surface uPA generation assay, qHTS | AID 540303; active = well fitted inhibition curve with a large enough effect; inconclusive = small, poorly fitted or top-dose-only effect; inactive = no such curve, though single readings can be large or run the other way; tested in mouse RAW 264.7 cells; also: % is scaled to controls: 0 for no effect and ±100 for the full control effect; nearly all actives have a fitted effect of over 55% in size
Abeta yeast res: restores growth of yeast expressing A-beta42 peptide; 410,000 compounds, 0.063% hits; yeast expressing A-beta42, growth rescue, OD600, 48 h; response scale: 0% DMSO, 100% iron-clioquinol control; Potency, µM (series often up to 46.1 µM), most hits filed as activators; AID 1347071; also: nearly all actives have a fitted effect of over 55% in size
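Yeast growth medium received pinned compounds, then yeast cells expressing toxic A-beta were added; plates incubated at 30 C for 48 hr. Growth read as absorbance at 600 nm, normalized to DMSO and equimolar FeCl3 plus clioquinol controls.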
An asterisk follows results filed as active; [ ] = another dose, or the depositor's remark. Shown are actives, neighbours in structure and some others; about 2.3% of the full set was active somewhere. Unless noted, calls follow the shape of the dose curve; as a rule, active = well fitted curve in the direction sought with a large enough effect; inconclusive = small, poorly fitted or top-dose-only effect, or another doubt; inactive = no such curve, though single readings can be large; an effect the other way counts as inactive or inconclusive. Potency is read from the fitted curve at half-maximal effect.

`CC(C)[C@@H](CO)NC(=O)c1ccc2c3n(nc2c1)-c1ccccc1CO3` gave aSyn yeast inh -13%, TDP-43 yeast inh -13%, FUS suppressor inactive, Chronic BCR inh inconclusive, uPA surface inh 1.3µM* and Abeta yeast res inactive.
`Cn1nnnc1Sc1ncnc2scc(-c3cccc(C(F)(F)F)c3)c12` gave FUS suppressor inactive, Chronic BCR inh inconclusive, uPA surface inh 8.9µM* and Abeta yeast res inactive.
`COc1ccccc1/C=C1\SC(N2CCC(C)CC2)=NC1=O` gave aSyn yeast inh 17%, TDP-43 yeast inh 13µM*, FUS suppressor inactive, Chronic BCR inh inconclusive, uPA surface inh -1% and Abeta yeast res inactive.
`O=C(NCc1ccccc1Br)c1ccc2c(c1)OCCO2` gave aSyn yeast inh 7%, TDP-43 yeast inh 11µM*, FUS suppressor inactive, Chronic BCR inh inconclusive, uPA surface inh 1% and Abeta yeast res inactive.
For Cc1ccc(C(=O)N/C(=C/c2cn(-c3ccccc3)nc2-c2ccccc2)C(=O)O)cc1 the results were aSyn yeast inh -1%, TDP-43 yeast inh 10%, FUS suppressor inactive, Chronic BCR inh 1%, uPA surface inh -15% and Abeta yeast res inactive.
For Cn1c2ccccc2c(=O)c2ccc(C#Cc3ccc(N)cc3)cc21 the results were aSyn yeast inh 14%, TDP-43 yeast inh 11µM*, FUS suppressor inconclusive, Chronic BCR inh -2%, uPA surface inh 6.3µM* and Abeta yeast res inactive.
For O=C(Oc1ccc(Cl)cc1)c1ccc(N2CCOCC2)c([N+](=O)[O-])c1 the results were aSyn yeast inh 1%, TDP-43 yeast inh -6%, Chronic BCR inh 8%, uPA surface inh 3% and Abeta yeast res inactive.
`Cc1c(Cl)cccc1N1CC(c2nc3ccccc3n2Cc2ccccc2F)CC1=O` (stereo unspecified) gave TDP-43 yeast inh 25µM*, FUS suppressor inactive and Abeta yeast res inactive.
Screening CCOc1cc(CNC(=O)c2ccc3c(c2)N(C)C(=O)C2CCCCN32)ccc1OC (stereo unspecified) returned TDP-43 yeast inh 18%, FUS suppressor inactive and Abeta yeast res inactive.
For CC(C)NC(=O)C1C(c2ccccc2)=Nc2ccccc2N1C(=O)c1ccc(C(F)(F)F)cc1 (stereo unspecified) the results were aSyn yeast inh -2%, TDP-43 yeast inh 3%, FUS suppressor inactive and Abeta yeast res inactive.
For Cc1ccc(S(=O)(=O)NC2c3cccc4cccc(c34)C2Sc2ncccn2)cc1 (stereo unspecified) the results were aSyn yeast inh 2%, TDP-43 yeast inh 16µM*, Chronic BCR inh -1%, uPA surface inh -2% and Abeta yeast res inactive.
Screening Oc1ccc(C[C@H]2CN([C@@H](Cc3ccccc3)CN3CCCC3CN3C(=S)NC[C@@H]3Cc3ccccc3)C(=S)N2CC2CCCCC2)cc1 (stereo partly specified) returned aSyn yeast inh -34%, TDP-43 yeast inh 27%, FUS suppressor inconclusive and Abeta yeast res inactive.
O=C(CNS(=O)(=O)c1ccccc1)NNC(=O)C(Cl)Cl was read as aSyn yeast inh -4%, TDP-43 yeast inh -14%, FUS suppressor inactive, Chronic BCR inh -1%, uPA surface inh 4% and Abeta yeast res inactive.
Screening COc1ccc(CC(=O)Nc2nc3c(s2)CCCC3)cc1 returned TDP-43 yeast inh inconclusive, FUS suppressor inactive and Abeta yeast res inconclusive.
Screening CC(C)(C)C(=O)NC(=S)NNC(=O)C(c1ccccc1)c1ccccc1 returned aSyn yeast inh 18µM*, TDP-43 yeast inh inconclusive, FUS suppressor inactive, Chronic BCR inh -21%, uPA surface inh -8% and Abeta yeast res inconclusive.
Screening Cc1cccc(OCc2cc(=O)n3c4c(sc3n2)CCCC4)c1C returned TDP-43 yeast inh 5%, FUS suppressor inactive and Abeta yeast res inactive.
For O=C(Nc1ccc(Cl)c(Cl)c1)Nc1ccon1 the results were aSyn yeast inh -31%, TDP-43 yeast inh 35µM*, FUS suppressor inactive, Chronic BCR inh -16%, uPA surface inh -12% and Abeta yeast res inactive.
Screening Cc1nc(C)c(C(=O)Nc2ncc([N+](=O)[O-])s2)o1 returned aSyn yeast inh -22%, TDP-43 yeast inh -9%, FUS suppressor inactive, Chronic BCR inh inconclusive, uPA surface inh -3% and Abeta yeast res inactive.
Screening CCOC(=O)Cc1csc(NC(=O)COc2ccc3c(c2)CCC3)n1 returned aSyn yeast inh -24%, TDP-43 yeast inh 16µM*, FUS suppressor inactive, Chronic BCR inh inconclusive, uPA surface inh 5% and Abeta yeast res inconclusive.
Screening O=C(O)Cc1ccc(NC(=S)Nc2ccc(Br)cc2Cl)cc1 returned aSyn yeast inh 12%, TDP-43 yeast inh 35µM*, FUS suppressor inactive, Chronic BCR inh 1%, uPA surface inh 1% and Abeta yeast res inactive.
For O=C(NNC(=O)c1cccnc1SCc1cccc([N+](=O)[O-])c1)c1ccc(F)cc1 the results were aSyn yeast inh -1%, TDP-43 yeast inh -2%, Chronic BCR inh -20%, uPA surface inh inconclusive and Abeta yeast res inactive.
CC(Oc1ccc(Cl)cc1Cl)C(=O)Nc1ccc(N2CCN(C)CC2)cc1 (stereo unspecified) was read as aSyn yeast inh 3%, TDP-43 yeast inh 2%, FUS suppressor inactive, Chronic BCR inh 0%, uPA surface inh -1% and Abeta yeast res inactive.
`Cn1c2ccccc2c(=O)c2cc(C#Cc3cccc(N)c3)ccc21` gave aSyn yeast inh 1%, TDP-43 yeast inh 13µM*, FUS suppressor inactive, Chronic BCR inh 11%, uPA surface inh inconclusive and Abeta yeast res inactive.
For NC(=O)[C@@H]1CC2(CC(c3cccc(NC(=O)COc4ccc(Cl)cc4)c3)=NO2)CN1C(=O)COc1ccc(Cl)cc1 (stereo partly specified) the results were aSyn yeast inh 1%, TDP-43 yeast inh -22%, FUS suppressor 18µM*, Chronic BCR inh inconclusive, uPA surface inh inconclusive and Abeta yeast res inactive.
For COc1ccc(F)cc1C(=O)C1CCCN(Cc2c[nH]c3ccccc23)C1 (stereo unspecified) the results were aSyn yeast inh 7%, TDP-43 yeast inh 12%, FUS suppressor inactive, Chronic BCR inh inconclusive, uPA surface inh inconclusive and Abeta yeast res inactive.
For CCc1ccc(-c2cc(C)no2)cc1S(=O)(=O)N1CCN(c2ccccn2)CC1 the results were aSyn yeast inh 16%, TDP-43 yeast inh -6%, FUS suppressor inactive, Chronic BCR inh 0%, uPA surface inh -10% and Abeta yeast res inactive.
